Results filed as inconclusive are left out. Active and inactive are the calls of the source. Unless noted, calls follow the shape of the dose curve; as a rule, active = well fitted curve in the direction sought with a large enough effect; inconclusive = small, poorly fitted or top-dose-only effect, or another doubt; inactive = no such curve, though single readings can be large; an effect the other way counts as inactive or inconclusive.
Key:
[1] = Confirmation and Secondary Assay for Modulators of Hemoglobin Beta Chain Splicing at IVS2 654 locus (AID 910);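 also: HeLa cells stably carrying EGFP split by mutant beta-globin IVS2-654 intron; per-well total GFP intensity by laser scanning cytometry after 2-day treatment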
Procedure, shortened: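 Readout: per-well total peak green fluorescence (488 nm ex, 500–520 nm em) from objects 5–250 µm, reflecting correct splicing of an EGFP-654 reporter. Compounds were applied for 2 days at 37 °C to overnight-plated HeLa EGFP-654 cells; controls were DMSO and 500 nM IVS2-654 PNA.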

[2] = Confirmation and Secondary Assay for Modulators of Hemoglobin Beta Chain Splicing at IVS2 705 locus (AID 930);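 also: HeLa cells stably expressing the EGFP-705 splicing reporter; GFP fluorescence per well restored by corrected splicing of the IVS2-705 intron in EGFP; series mostly up to about 46 µM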
Procedure, shortened: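 Splice-correction reporter: EGFP cDNA split by beta-globin intron 2 bearing the 705 mutation, stably in HeLa. Compound incubation 2 days, 37C; fluorescent objects 5-250 µm summed per well.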

[3] = Cell Viability - LYMP2-001 (AID 921); also: nearly all actives have a fitted effect of over 70% in size; also: potency is read from the fitted curve at half-maximal effect
Procedure, shortened: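 Human lymphoblastoid cells (Coriell), 2500 per well, were preincubated 5 hr at 37 C, then exposed to compounds in complete medium for 24 hr at 37 C. Cellular ATP was read by CellTiter-Glo luminescence; AC50 from Hill fits of concentration-response data.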

[4] = MultiTox-Fluor Cytotoxicity Assay - LYMP1-001 - Dead Cells (AID 946); also: potency is read from the fitted curve at half-maximal effect
Procedure, shortened: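 Seed 2500 LYMP1-001 cells/well, incubate 5 hr at 37 C; add compound, 16 hr at 37 C; add MultiTox-Fluor reagent, 60 min RT; read dead-cell fluorescence Ex/Em=485/520. Normalize to DMSO and 15 uM tetraoctylammonium bromide.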

[5] = MultiTox-Fluor Cytotoxicity Assay - LYMP1-001 - Live Cells (AID 947); also: potency is read from the fitted curve at half-maximal effect
[6] = Cell Viability - LYMP1-002 - Assay at 16 hr (AID 948); also: potency is read from the fitted curve at half-maximal effect
Procedure, shortened: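 Human lymphoblastoid cells (LYMP1-002), 2500/well, were preincubated 5 hr at 37 C, then exposed to compounds for 16 hr at 37 C in complete medium. Cellular ATP was read by CellTiter-Glo luminescence after 30 min at room temperature; AC50 from Hill fits.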

[7] = MultiTox-Fluor Cytotoxicity Assay - LYMP1-002 - Live Cells (AID 955); also: potency is read from the fitted curve at half-maximal effect
Procedure, shortened: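 LYMP1-002 lymphoblastoid cells; 2500 cells/well; 16 hr compound exposure, 37 C; MultiTox-Fluor reagent 60 min RT; live-cell fluorescence Ex/Em=405/510; qHTS concentration-response, Hill-equation AC50; tetraoctylammonium bromide positive control.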

[8] = MultiTox-Fluor Cytotoxicity Assay - LYMP1-002 - Dead Cells (AID 960); also: nearly all actives have a fitted effect of over 60% in size; also: potency is read from the fitted curve at half-maximal effect
Procedure, shortened: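 Readout: fluorescence at 485/520 from cell-impermeant bis-AAF-R110 cleaved by proteases leaking from damaged cells. LYMP1-002 lymphoblastoid line, 16 hr compound treatment at 37 C, concentration-response in qHTS format; Hill-equation AC50 values.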

[9] = MultiTox-Fluor Cytotoxicity Assay - LYMP1-003 - Dead Cells (AID 961); also: nearly all actives have a fitted effect of over 70% in size; also: potency is read from the fitted curve at half-maximal effect
Procedure, shortened: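 LYMP1-003 lymphoblastoid, 2500 cells/well, 5 hr settle then 16 hr cpd at 37 C; MultiTox-Fluor reagent 60 min RT; Ex/Em 485/520 dead-cell signal; norm. DMSO = 0%, 15 uM tetraoctylammonium bromide = 100%; Hill AC50.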

[10] = MultiTox-Fluor Cytotoxicity Assay - LYMP1-003 - Live Cells (AID 962); also: potency is read from the fitted curve at half-maximal effect
Procedure, shortened: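 Readout: live-cell fluorescence (Ex/Em=405/510) from GF-AFC cleavage after 60 min MultiTox-Fluor reagent at room temperature. Lymphoblastoid LYMP1-003 cells, 16 hr compound treatment, 37 C. Concentration-response fitted to standard Hill equation for AC50.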

[11] = Cell Viability - LYMP1-003 - Assay at 24 hr (AID 963); also: potency is read from the fitted curve at half-maximal effect
Procedure, shortened: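 CellTiter-Glo luminescence (intracellular ATP) read after 24 hr, 37 C compound exposure of 2500 LYMP1-003 human lymphoblastoid cells/well in complete medium; qHTS concentration series; AC50 via standard Hill equation.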

[12] = target: Cytochrome P450 2C19 (Homo sapiens) (UniProt P33261); experiment: qHTS Assay for Inhibitors and Substrates of Cytochrome P450 2C19 (AID 899); also: nearly all actives have a fitted effect of over 60% in size
Procedure, shortened: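 Luminescence readout of luciferin formed from 10uM Luciferin-H EGE (KM level) by 5 nM CYP2C19 in 50mM KPO4. 60 min NADPH-driven reaction at 37C after 10 min compound preincubation; data scaled to 57uM ketoconazole inhibition.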

[13] = qHTS Assay for Identification of Small Molecule Antagonists for Thrombopoietin (TPO) Signaling Pathway (AID 918); conditions: TPO-dependent cell signaling reporter, antagonist mode; also: potency is read from the fitted curve at half-maximal effect; nearly all actives have a fitted effect of over 60% in size
Procedure, shortened: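 Luminescence read-out: GPIIb-promoter luciferase in Ba/F3 cells carrying human TPO receptor. Compounds added with 26 pM TPO (EC50), 24 hrs, 37 C, 5% CO2; cells deprived of IL-3 overnight beforehand. Inhibition of signal scored.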

[14] = target: Muscarinic acetylcholine receptor M1 (Rattus norvegicus) (UniProt P08482); experiment: qHTS Assay for Antagonists of Acetylcholine Muscarinic M1 Receptor: Kinetic Measurement of Intracellular Calcium Response (AID 943);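 also: Fluo-4 calcium signal as peak divided by basal fluorescence over 4 min; series mostly up to about 35 µM; nearly all actives have a fitted effect of over 75% in size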
Procedure, shortened: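 Read-out: peak over basal Fluo-4 fluorescence, kinetic at 1 Hz for 4 min after EC80 carbachol (100 nM final). Rat M1-CHO cells, dye loaded 1 h at 37C, compound added 10 min before agonist.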

[15] = target: Pyruvate kinase (Leishmania mexicana) (UniProt Q27686); experiment: qHTS Validation Assay for Inhibitors of Leishmania Mexicana Pyruvate Kinase (AID 945)
Procedure, shortened: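 The enzyme is a highly purified E451W mutant of LmPYK used at 0.2 nM. It converts 0.5 mM PEP and 0.1 mM ADP over 1 h at room temperature; product ATP is quantified by luciferase luminescence relative to DMSO controls.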

[16] = target: Pyruvate kinase PKM (Homo sapiens) (UniProt P14618); experiment: qHTS Assay for Activators of Human Muscle Pyruvate Kinase (AID 954; active = well fitted curve in the direction sought with a large enough effect, not every such curve was filed as active)
Procedure, shortened: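 PKM2, human, >95% pure, 0.1 nM; PEP 0.5 mM (Km), ADP 0.1 mM; 50 mM imidazole pH 7.2, 50 mM KCl, 0.01% Tween 20, 0.05% BSA; 1 h RT; luciferase luminescence readout.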

[17] = qHTS Assay for Identification of Small Molecule Agonists for Thrombopoietin (TPO) Signaling Pathway (AID 917)
Procedure, shortened: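 First, Ba/F3 cells with human TPO receptor were held overnight without IL-3. Next, compounds and TPO (26 pM final) were added. After 24 hrs at 37 C, luciferase detection reagent was added and luminescence measured following 10 min at room temperature.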

[18] = target: Muscarinic acetylcholine receptor M1 (Rattus norvegicus) (UniProt P08482); experiment: qHTS Assay for Antagonists of Acetylcholine Muscarinic M1 Receptor: Measurement of IP-One Response (AID 944); also: nearly all actives have a fitted effect of over 75% in size
Procedure, shortened: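 Read-out: HTRF competition between d2-IP1 and Eu-cryptate anti-IP1 antibody, emission 620 and 665 nm. Stimulus was carbachol, EC80 (200 nM), for 30 min in M1-CHO cells (rat receptor), after 10 min compound pre-treatment.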

Measured: Potency

Sequence of Muscarinic acetylcholine receptor M1 (Rattus norvegicus) (P08482 whole entry, looked up): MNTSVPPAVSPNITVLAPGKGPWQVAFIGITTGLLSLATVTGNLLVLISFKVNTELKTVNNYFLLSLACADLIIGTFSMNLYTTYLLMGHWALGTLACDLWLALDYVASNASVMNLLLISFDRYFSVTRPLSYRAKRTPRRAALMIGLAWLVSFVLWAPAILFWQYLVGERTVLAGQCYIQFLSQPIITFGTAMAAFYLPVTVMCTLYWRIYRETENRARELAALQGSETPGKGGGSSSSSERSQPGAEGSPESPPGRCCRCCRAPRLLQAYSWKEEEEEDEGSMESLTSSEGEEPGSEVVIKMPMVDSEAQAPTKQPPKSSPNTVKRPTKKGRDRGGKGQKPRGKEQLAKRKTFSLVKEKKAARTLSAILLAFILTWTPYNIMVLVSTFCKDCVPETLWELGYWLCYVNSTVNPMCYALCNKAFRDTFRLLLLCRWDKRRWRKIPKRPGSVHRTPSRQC
Sequence of Cytochrome P450 2C19 (Homo sapiens) (P33261 whole entry, looked up): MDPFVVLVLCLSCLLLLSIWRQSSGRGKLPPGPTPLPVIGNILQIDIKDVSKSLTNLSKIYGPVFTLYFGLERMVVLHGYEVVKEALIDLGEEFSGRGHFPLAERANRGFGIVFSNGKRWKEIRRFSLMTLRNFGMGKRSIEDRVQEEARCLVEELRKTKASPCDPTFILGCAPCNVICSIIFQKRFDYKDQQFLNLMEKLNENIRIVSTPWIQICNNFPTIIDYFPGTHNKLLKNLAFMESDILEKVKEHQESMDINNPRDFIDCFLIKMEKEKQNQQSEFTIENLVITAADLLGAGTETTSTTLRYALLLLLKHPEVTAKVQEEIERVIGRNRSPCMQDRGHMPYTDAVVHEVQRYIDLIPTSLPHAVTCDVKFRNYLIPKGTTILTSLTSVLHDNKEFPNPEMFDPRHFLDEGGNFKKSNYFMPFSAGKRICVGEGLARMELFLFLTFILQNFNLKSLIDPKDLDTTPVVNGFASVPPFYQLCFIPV
Sequence of Pyruvate kinase PKM (Homo sapiens) (P14618 whole entry, looked up): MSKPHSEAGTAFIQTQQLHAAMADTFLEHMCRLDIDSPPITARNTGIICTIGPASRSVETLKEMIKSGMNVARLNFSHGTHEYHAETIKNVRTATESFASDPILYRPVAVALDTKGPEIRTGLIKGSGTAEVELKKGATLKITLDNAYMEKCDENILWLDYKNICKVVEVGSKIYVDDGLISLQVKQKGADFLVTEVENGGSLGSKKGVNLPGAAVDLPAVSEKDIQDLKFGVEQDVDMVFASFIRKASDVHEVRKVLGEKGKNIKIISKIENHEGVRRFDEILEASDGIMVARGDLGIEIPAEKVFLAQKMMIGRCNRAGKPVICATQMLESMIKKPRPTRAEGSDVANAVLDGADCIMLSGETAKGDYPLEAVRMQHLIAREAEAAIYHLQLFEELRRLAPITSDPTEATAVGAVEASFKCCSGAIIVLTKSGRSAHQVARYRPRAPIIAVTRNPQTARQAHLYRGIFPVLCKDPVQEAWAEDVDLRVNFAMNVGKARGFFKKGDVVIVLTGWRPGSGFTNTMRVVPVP
Sequence of Pyruvate kinase (Leishmania mexicana) (Q27686 2-499 E452W): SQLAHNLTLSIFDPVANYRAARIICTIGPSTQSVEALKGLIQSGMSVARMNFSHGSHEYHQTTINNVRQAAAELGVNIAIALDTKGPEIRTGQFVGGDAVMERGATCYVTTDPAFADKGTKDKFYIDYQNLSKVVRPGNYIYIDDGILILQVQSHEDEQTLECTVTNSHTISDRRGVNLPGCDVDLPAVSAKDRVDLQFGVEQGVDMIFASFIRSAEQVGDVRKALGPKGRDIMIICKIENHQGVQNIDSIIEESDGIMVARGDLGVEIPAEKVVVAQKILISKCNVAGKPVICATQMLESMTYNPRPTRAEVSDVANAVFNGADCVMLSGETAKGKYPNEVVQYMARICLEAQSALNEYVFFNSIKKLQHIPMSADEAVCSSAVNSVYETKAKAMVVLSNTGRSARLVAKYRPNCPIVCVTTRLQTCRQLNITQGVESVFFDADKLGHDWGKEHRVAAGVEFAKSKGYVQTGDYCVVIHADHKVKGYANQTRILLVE

CC(Cc1cccc(C(F)(F)F)c1)NCCOC(=O)c1ccccc1 (stereo not drawn)
inactive: [1] | [2]

Cc1cc(=O)n(-c2ccccc2)n1C
inactive: [1] | [2]

C=CCc1ccc(O)c(OC)c1
not listed: [12] | [13] | [14] | [15] | [16] | [17] | [18]
inactive: all other assays above

Oc1ccc(O)cc1
active: [13] 12.6 µM | [3] 25.1 µM | [6] 31.6 µM | [8] 12.6 µM | [9] 12.6 µM | [10] 50.1 µM | [11] 39.8 µM
inactive: [12] | [2] | [14] | [15] | [16]

O=C1OC(c2ccc(O)cc2)(c2ccc(O)cc2)c2ccccc21
inactive: [1] | [3] | [2] | [4] | [6] | [7] | [9] | [10] | [11]
active: [8] 15.8 µM

NC(=NCCCCCCN=C(N)/N=C(\N)Nc1ccc(Cl)cc1)/N=C(\N)Nc1ccc(Cl)cc1
active: [3] 39.8 µM | [4] 50.1 µM | [5] 39.8 µM | [6] 50.1 µM | [7] 15.8 µM | [9] 31.6 µM | [10] 50.1 µM | [11] 50.1 µM
inactive: [1] | [2]

CN(C)/N=N/c1nc[nH]c1C(N)=O
not listed: [12] | [13] | [14] | [15] | [16] | [17] | [18]
inactive: all other assays above

COc1c(C)c2c(c(O)c1C/C=C(\C)CCC(=O)O)C(=O)OC2
inactive: [12] | [1] | [2]

C1CCc2nnnn2CC1
inactive: [1] | [17] | [2] | [14] | [18] | [15] | [16]

Reference: PubChem BioAssay (NCATS)
